This is an account of results in PubChem BioAssay (Tox21).

The structures appear in SMILES notation. “And” between values parts separate entries of the source, which are not always exact repeats. Identical values can stand only once. Inconclusive results are not listed. Entries that show only a call come without a potency. More than one record can exist for a structure, and the calls need not agree. The source made the active and inactive calls. Calls follow the shape of the dose curve; as a rule, active = well fitted cell-killing curve with a large enough effect in the repeat runs; inconclusive = weak or mixed curves, or effect the other way; inactive = flat fitted curve, though single readings scatter.
Potency is read from the fitted curve at half-maximal effect.

The assay in a line: Human pregnane X receptor (PXR) small molecule agonists, qHTS cell viability counter screen (AID 1346977). Also: nearly all actives have a fitted effect of over 50% in size. Conditions: PXR-Luc HepG2 viability, CellTiter-Fluor, 24 h; series mostly up to 92.4 µM; activity change, negative = cytotoxicity: at the top concentration. An excerpt: U.S. Tox21 Program National Center for Advancing Translational Sciences [NCATS] NIH Chemical Genomics Center [NCGC] U.S. Environmental Protection Agency [EPA] National Institutes of Environmental Health Sciences [NIEHS] National Toxicology Program [NTP] U.S. Food and Drug Administration [FDA] Tox21 Assay Overview: The human pregnane X receptor (hPXR) regulates the expression of several drug metabolizing enzymes and induction of these proteins is a major mechanism for developing drug resistance in cancer. One such key enzyme catalyzing the drug metabolism is cytochrome P450 3A4 (CYP3A4). Changes in CYP3A4 expression affect drug metabolism, thereby reducing the therapeutic efficacy and altering toxicological response to a drug and which finally causes adverse drug interaction. To screen Tox21 libraries for compounds that activate hPXR-mediated CYP3A4 gene expression, PXR-Luc HepG2 cells were used. Also cytotoxicity of the compounds was tested in parallel by measuring the cell viability using CellTiter-Fluor assay system in the same wells.
Tox21 Assay Protocol Summary: PXR-Luc HepG2 cells were dispensed at 2,000 per well in 5uL of assay medium containing 5% charcoal-stripped FBS into white solid bottom 1536-well plates (Corning Life Sciences, Corning, NY) using a Multidrop Combi (Thermo Scientific, Waltham, MA) dispenser. The assay plates were incubated at 37 C and 5% CO2 for 5hr, and then 23nL of compounds dissolved in DMSO and positive control were transferred using a Pintool station (Wako, San Diego, CA). The assay plates were incubated at 37C and 5% CO2 for 24hr. For cytotoxicity read, after 23hr incubation at 37C, 1uL CellTiter-Fluor reagent (Promega Corporation, Madison, WI) was added to each well of the assay plates using Flying Reagent Dispenser (FRD, Aurora Discovery, San Diego, CA). After 1hr incubation at 37C and 5% CO2, the fluorescence signal was quantified using a ViewLux plate reader (PerkinElmer, Shelton, CT).
Turning to `Cc1nnc(NS(=O)(=O)c2ccc(N)cc2)s1`, the Potency result is “inactive”. On to `CC[N+](CC)(CC(=O)Nc1c(C)cccc1C)Cc1ccccc1`, for which the Potency entry was “inactive”. The same measure, in the same setting: the value for `CCCCCC(C)=O` was “inactive and 61.1 µM (active)”; that for `CCc1cccc(O)c1` was “inactive”. Still for that read-out and setting: the value for `OC[C@H]1O[C@@H](Oc2ccc(O)cc2)[C@H](O)[C@@H](O)[C@@H]1O` was “inactive”; that for `CC1(C)[C@@H](O[C@H]2O[C@H](C(=O)O)[C@@H](O)[C@H](O)[C@H]2O[C@@H]2O[C@H](C(=O)O)[C@@H](O)[C@H](O)[C@H]2O)CC[C@]2(C)[C@H]3C(=O)C=C4[C@@H]5C[C@@](C)(C(=O)O)CC[C@]5(C)CC[C@@]4(C)[C@]3(C)CC[C@@H]12` was “inactive”; that for `Cc1ccccc1Cl` was “inactive”. `Nc1nc(N)c2nc(-c3ccccc3)c(N)nc2n1`: the “activity change, negative = cytotoxicity” value is 2.29% [at 42.5 µM] (inactive). Regarding `Cc1ccncc1`, the Potency entry was “inactive”.

Take `COc1ccc(N)c(OC)c1`: the “activity change, negative = cytotoxicity” value is 2.55% [at 42.5 µM] (inactive). `CC(C)(CO)CO`: the Potency entry is “inactive”. Still for that read-out and setting: the value for `O=[N+]([O-])c1cc(C(F)(F)F)ccc1Cl` was “inactive”; that for `CCn1cc(C(=O)O)c(=O)c2cc3c(cc21)OCO3` was “inactive”; that for `CCCOCC(C)O` (stereo not given) was “inactive”. Take `COc1ccccc1[N+](=O)[O-]`: the Potency entry is “inactive”. Still for that read-out and setting: as for `OC1CCCCC1`, the entry is “inactive”; as for `C=CC(C)(C)C`, “inactive”; as for `CC(=O)Nc1ccc(CC(=O)O)cc1`, “inactive”. On the same count and under the same terms, the value for `C=C(C)CC(C)(C)C` was “inactive”; that for `Cc1ccc(Cl)cc1` was “inactive”. On the same count and under the same terms, the value for `COc1c2ccoc2cc2oc(=O)ccc12` was “inactive”; that for `CC(=O)c1nccs1` was “inactive”; that for `O=Cc1ccc(CO)o1` was “inactive”.

Take `Cc1ccccc1C=O`: the Potency result was “inactive”. Take `COc1ccc([C@@H]2CC(=O)c3c(O)cc(O[C@@H]4O[C@H](CO[C@@H]5O[C@@H](C)[C@H](O)[C@@H](O)[C@H]5O)[C@@H](O)[C@H](O)[C@H]4O)cc3O2)cc1OC`: the Potency result was “inactive”.

On to `O=c1n(CCCN2CCN(c3cccc(Cl)c3)CC2)nc2ccccn12`, for which the Potency entry was “inactive”. In the case of `CC(=O)C(C)C`, the Potency result is “inactive”. On the same count and under the same terms, the value for `Cc1ccc(C(C)C)cc1` was “inactive”; that for `CCOC(=O)c1ccc(O)cc1` was “inactive”; that for `CO[Si](CCCNCCN)(OC)OC` was 31.6 µM (active) and inactive. Same read-out and setting: the value for `CC(=O)OC(C)(C)C1CC=C(C)CC1` (stereo not given) was “inactive”; that for `NC(N)=S` was “inactive”. As for `COc1ccc2cc3[n+](cc2c1OC)CCc1cc2c(cc1-3)OCO2`, the “activity change, negative = cytotoxicity” value is -19.9% [at 42.5 µM] (inactive). As for `O=C1O[C@H]([C@H](O)CO)C(O)=C1O`, the Potency entry was “inactive”. Same read-out and setting: as for `OCC(CO)(CO)CO`, the entry is “inactive”; as for `Oc1ccc(Cc2ccccc2O)cc1`, “inactive”; as for `CC1(C)C(=O)N(Cl)C(=O)N1Cl`, “inactive”. On the same count and under the same terms, as for `CC(=O)OC/C=C(\C)CCC=C(C)C`, the entry is “inactive”. As for `CN1Cc2c(N)cccc2C(c2ccccc2)C1` (stereo not given), the Potency entry is “inactive”. As for `Cc1ncc(CO)c(CO)c1O`, the Potency result was “inactive”.
